Here are results for 8 compounds from PubChem BioAssay (Tox21).

Unmarked numbers belong to inactive results. Results filed as inconclusive are left out. The source made the active and inactive calls. Unless noted, calls come from the whole dose curve; as a rule, active = well fitted curve in the direction sought with a large enough effect in the repeat runs; inconclusive = weak or mixed curves; inactive = no such curve, though single readings can be large; an effect the other way counts as inactive or inconclusive.

Assay [1] in a line: A CellTox Green Cytotoxicity Assay to monitor cytotoxicity in HepG2 cells - 8 hour (AID 1224890). Note: % is set by controls: 0 for no effect and ±100 for the full control effect; nearly all actives have a fitted effect of over 45% in size. The method, boiled down: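 Nonlytic assay: viable cells exclude the dye, so fluorescence scales with cell death. HepG2 at 600 cells/well, compounds added after 5 h, signal read across 40 h.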
The nature of assay [2]: qHTS assay to identify small molecule antagonists of the estrogen receptor alpha (ER-alpha) signaling pathway using the BG1 cell line in the presence of 0.1 nM 17-beta-estradiol - cell viability counter screen (AID 1259241). Note: % is set by controls: 0 for no effect and ±100 for the full control effect; nearly all actives have a fitted effect of over 40% in size. An outline of the steps: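 VM7Luc4E2 cells (endogenous full-length ER-alpha, 4xERE-luciferase), cultured 5 days in charcoal-stripped serum, exposed to compounds with 0.1 nM 17beta-estradiol (final) for 22 hr at 37C. Viability read in same wells as live-cell protease fluorescence after 30 min.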

Assay [3] can be described thus: qHTS assay to identify small molecule antagonists of the androgen receptor (AR) signaling pathway using the MDA cell line in the presence of 0.5 nM R1881 - cell viability counter screen (AID 1259242). Note: % is set by controls: 0 for no effect and ±100 for the full control effect; nearly all actives have a fitted effect of over 45% in size. An outline of the steps:
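R1881 at 0.5 nM final stimulated MDA-kb2 cells during 16 hr compound treatment at 37C. Cytotoxicity read: CellTiter-Fluor fluorescence after 30 min.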

The target of assay [4] is Estrogen receptor (Homo sapiens) (UniProt P03372). Kind of assay: qHTS assay to identify small molecule antagonists of the estrogen receptor alpha (ER-alpha) signaling pathway using the BG1 cell line in the presence of 0.1 nM 17-beta-estradiol (AID 1259244). Note: % is set by controls: 0 for no effect and ±100 for the full control effect; nearly all actives have a fitted effect of over 50% in size. The method, boiled down: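 VM7Luc4E2; 4xERE-luciferase; 0.1 nM E2 final; 22 h co-incubation, 37C; ONE-Glo luminescence after 30 min at room temperature.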

Assay [5] is described as follows: qHTS assay to identify small molecule HDAC inhibitors (AID 1259364).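 Note: wild-type HCT-116 cells with endogenous class I/II HDAC activity; top concentration of the series differs between compounds; % is set by controls: 0 for no effect and ±100 for the full control effect; nearly all actives have a fitted effect of over 45% in size.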 An outline of the steps: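 Relative class I and II HDAC activity is taken from the luminogenic signal in HCT-116 cells, with compound exposure 2 hr and reagent development 30 min at room temperature.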
Assay [6] is described as follows: qHTS assay to identify small molecule HDAC inhibitors - cell viability counter screen (AID 1259365). Note: series mostly up to about 92 µM; % is set by controls: 0 for no effect and ±100 for the full control effect; nearly all actives have a fitted effect of over 50% in size. The method, boiled down: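 Wild-type HCT-116 cells, 1,500/well, cultured overnight, then compound-treated 2 h at 37 C. Viability measured as ATP luminescence with CellTiter-Glo after 30 min at room temperature.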
A short description of assay [7]: qHTS assay to identify small molecule agonists of the sonic hedgehog signaling (Shh) pathway - cell viability counter screen (AID 1259366). Note: nearly all actives have a fitted effect of over 50% in size. Note: potency is the fitted concentration of half-maximal effect. The method, boiled down:
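NIH/3T3-derived Gli1-Luc reporter cells, 2,000 per well, received compound after 4 h and were treated about 23 h at 37C. Viability measured in the same wells by CellTiter-Fluor fluorescence after 1 h.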

Assay [8] can be described thus: qHTS assay to identify small molecule antagonists of the sonic hedgehog signaling (Shh) pathway - cell viability counter screen (AID 1259367). Note: % is set by controls: 0 for no effect and ±100 for the full control effect; nearly all actives have a fitted effect of over 55% in size. The method, boiled down:
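After a 4 hr settling period, 3T3 Gli1-Luc cells were treated with DMSO-dissolved chemicals and conditioned medium, kept 24 hr at 37C in 5% CO2, and assayed for viability by CellTiter-Fluor fluorescence following 1 hr reagent incubation.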

Assay [9] can be described thus: qHTS assay to identify small molecule agonists of the sonic hedgehog signaling (Shh) pathway (AID 1259368; calls by dose curve;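 note: NIH/3T3-derived 3T3Gli1-Luc cells carrying a stable Gli1-driven firefly luciferase reporter; series mostly up to about 92 µM; % is set by controls: 0 for no effect and ±100 for the full control effect; nearly all actives have a fitted effect of over 15% in size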). The method, boiled down:
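Mouse fibroblast (NIH/3T3) reporter cells with stably integrated Gli1-Luc were treated 24 hr with compound; firefly luciferase luminescence served as the read-out.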

Assay [10] in a line: qHTS assay to identify small molecule antagonists of the sonic hedgehog signaling (Shh) pathway (AID 1259369; calls by dose curve; note: nearly all actives have a fitted effect of over 45% in size; note: potency is the fitted concentration of half-maximal effect). An outline of the steps: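 Conditioned medium drives Shh signalling in 3T3Gli1-Luc cells; compounds in DMSO co-applied, 24hr at 37 C, then luciferase luminescence.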
Assay [11] is described as follows: qHTS assay to identify small molecule agonists of the androgen receptor (AR) signaling pathway in the presence of an antagonist - cell viability counter screen (AID 1259379).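 Note: MDA-kb2 human breast cancer cells carrying an MMTV luciferase reporter; series mostly up to about 92 µM; % is set by controls: 0 for no effect and ±100 for the full control effect; nearly all actives have a fitted effect of over 25% in size.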 The method, boiled down: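 A CellTiter-Fluor read-out measured viability of MDA-kb2 reporter cells (MMTV promoter with AR and GR response elements). Treatment: nilutamide 3.0uM final with compounds at 15 concentrations, 16 hr, 37C, 0% CO2.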

The nature of assay [12]: qHTS assay to identify small molecule antagonists of the estrogen receptor beta (ER-beta) signaling pathway - cell viability counter screen (AID 1259382). Note: series mostly up to about 92 µM; % is set by controls: 0 for no effect and ±100 for the full control effect; nearly all actives have a fitted effect of over 55% in size. The method, boiled down:
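Agonist-stimulated (1nM E2) ER-beta-UAS-bla HEK293T cells are incubated with library compounds for 16 hr at 37C. Cell viability is then assessed in the reporter-assay wells by adding CellTiter-Glo and reading luminescence after 30 min.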

Assay [13] deals with Estrogen receptor (Homo sapiens) (UniProt P03372). Kind of assay: qHTS assay to identify small molecule agonists of the estrogen receptor alpha (ER-alpha) signaling pathway in the presence of an antagonist (AID 1259383; calls by dose curve; note: top concentration of the series differs between compounds; % is set by controls: 0 for no effect and ±100 for the full control effect; nearly all actives have a fitted effect of over 15% in size). The method, boiled down: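 Using VM7Luc4E2 cells seeded 24hr before treatment, antagonist ICI-182,780 (10.0nM final) was added, followed by compounds at 15 concentrations. Plates incubated 22hr; ONE-Glo luminescence quantified reporter activity.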

A short description of assay [14]: qHTS assay to identify small molecule agonists or antagonists of the thyroid stimulating hormone receptor (TSHR) signaling pathway - wild type cell line counter screen (AID 1259384; calls by dose curve; note: % is set by controls: 0 for no effect and ±100 for the full control effect). An outline of the steps:
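Wild-type HEK293 cells were plated 18 h at 37 C/5% CO2, pin-dosed with compound plus Ro20-1724 medium, held 30 min at room temperature, then given cAMP-d2 and anti-cAMP-cryptate; fluorescence was read after 1 h. Fifteen concentrations, triplicate.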

Assay [15] concerns the target Estrogen receptor beta (Homo sapiens) (UniProt Q92731). The assay can be described thus: qHTS assay to identify small molecule agonists of the estrogen receptor beta (ER-beta) signaling pathway (AID 1259377; active = well fitted activation curve with a large enough effect in the signal ratio in the repeat runs, not every such curve was filed as active; the % refers to the signal ratio; note: % is set by controls: 0 for no effect and ±100 for the full control effect). The method, boiled down: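 ER-beta-UAS-bla HEK293T cells in medium with 2% charcoal-stripped FBS were exposed to compounds for 16 h at 37C. Beta-lactamase reporter activity was read as fluorescence after 2 h with LiveBLAzer B/G FRET substrate at room temperature.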

Assay [16] shares this target. The assay can be described thus: qHTS assay to identify small molecule antagonists of the estrogen receptor beta (ER-beta) signaling pathway (AID 1259378; active = well fitted inhibition curve with a large enough effect in the signal ratio in the repeat runs, not every such curve was filed as active; the % refers to the signal ratio; note: % is set by controls: 0 for no effect and ±100 for the full control effect). An outline of the steps:
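ER-beta-UAS-bla HEK293T (GripTite) cells in 2% charcoal-stripped FBS medium were preincubated 6 hr at 37C, dosed with compound, then stimulated with 1 nM E2 (final) for 16 hr; beta-lactamase reporter read by B/G FRET fluorescence after 2 hr substrate loading.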

A short description of assay [17]: qHTS assay to identify small molecule agonists of the estrogen receptor beta (ER-beta) signaling pathway - cell viability counter screen (AID 1259380). Note: % is set by controls: 0 for no effect and ±100 for the full control effect; nearly all actives have a fitted effect of over 30% in size. The method, boiled down: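 Cells used were ER-beta-UAS-bla HEK293T in medium with 2% charcoal-stripped FBS. They were treated for 16 hr at 37C. Viability came from CellTiter-Glo luminescence.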
For assay [18], the target named is Androgen receptor (Homo sapiens) (UniProt P10275). Kind of assay: qHTS assay to identify small molecule agonists of the androgen receptor (AR) signaling pathway in the presence of an antagonist (AID 1259381; calls by dose curve; note: potency is the fitted concentration of half-maximal effect; nearly all actives have a fitted effect of over 15% in size). An outline of the steps:
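Using human MDA-kb2 cells with an MMTV promoter–luciferase construct (AR and GR response elements), agonist activity is scored under 3.0uM nilutamide (final) co-treatment; 16hr incubation, 37C, luminescence readout via ONE-Glo.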

Assay [19] is described as follows: qHTS assay to identify small molecule phospholipidosis (PLD) inducers (AID 1259344; active = well fitted curve in the direction sought with a large enough effect; an effect the other way counts as inactive or inconclusive; note: % is set by controls: 0 for no effect and ±100 for the full control effect). An outline of the steps:
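HepG2 cells grown on collagen I take up LipidTOX Red while exposed to compound for 24 h; after fixation they are imaged at 20x and pit metrics are extracted.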

Sequence of Estrogen receptor (Homo sapiens) (P03372 whole entry, looked up): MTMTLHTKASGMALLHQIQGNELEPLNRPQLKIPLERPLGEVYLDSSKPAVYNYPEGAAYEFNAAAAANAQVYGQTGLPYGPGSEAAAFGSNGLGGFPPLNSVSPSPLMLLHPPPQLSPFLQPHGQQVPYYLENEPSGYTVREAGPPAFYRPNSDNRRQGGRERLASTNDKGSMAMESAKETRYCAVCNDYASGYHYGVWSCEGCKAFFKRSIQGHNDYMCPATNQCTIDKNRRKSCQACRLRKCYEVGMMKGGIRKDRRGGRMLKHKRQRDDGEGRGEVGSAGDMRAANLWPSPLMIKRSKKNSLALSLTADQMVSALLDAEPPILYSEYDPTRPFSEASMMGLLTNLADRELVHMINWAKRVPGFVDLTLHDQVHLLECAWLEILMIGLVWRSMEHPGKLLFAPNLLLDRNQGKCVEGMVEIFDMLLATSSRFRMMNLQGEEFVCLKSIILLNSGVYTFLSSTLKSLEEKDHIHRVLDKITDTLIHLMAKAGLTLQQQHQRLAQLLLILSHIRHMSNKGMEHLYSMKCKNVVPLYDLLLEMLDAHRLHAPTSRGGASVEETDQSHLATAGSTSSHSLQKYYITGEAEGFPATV
Sequence of Estrogen receptor beta (Homo sapiens) (Q92731 whole entry, looked up): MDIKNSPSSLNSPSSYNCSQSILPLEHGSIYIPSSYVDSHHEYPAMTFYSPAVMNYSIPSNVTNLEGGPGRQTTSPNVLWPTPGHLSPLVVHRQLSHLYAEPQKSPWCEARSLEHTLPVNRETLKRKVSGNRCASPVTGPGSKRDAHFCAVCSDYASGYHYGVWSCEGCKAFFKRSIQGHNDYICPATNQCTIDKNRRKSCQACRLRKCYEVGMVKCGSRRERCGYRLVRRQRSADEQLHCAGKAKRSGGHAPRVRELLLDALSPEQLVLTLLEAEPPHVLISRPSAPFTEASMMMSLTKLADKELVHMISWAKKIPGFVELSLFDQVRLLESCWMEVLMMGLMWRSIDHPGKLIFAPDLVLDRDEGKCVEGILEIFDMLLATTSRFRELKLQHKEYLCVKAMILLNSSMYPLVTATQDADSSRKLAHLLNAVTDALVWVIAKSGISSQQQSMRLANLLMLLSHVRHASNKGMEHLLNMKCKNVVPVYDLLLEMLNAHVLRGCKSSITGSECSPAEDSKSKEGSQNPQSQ
Sequence of Androgen receptor (Homo sapiens) (P10275 whole entry, looked up): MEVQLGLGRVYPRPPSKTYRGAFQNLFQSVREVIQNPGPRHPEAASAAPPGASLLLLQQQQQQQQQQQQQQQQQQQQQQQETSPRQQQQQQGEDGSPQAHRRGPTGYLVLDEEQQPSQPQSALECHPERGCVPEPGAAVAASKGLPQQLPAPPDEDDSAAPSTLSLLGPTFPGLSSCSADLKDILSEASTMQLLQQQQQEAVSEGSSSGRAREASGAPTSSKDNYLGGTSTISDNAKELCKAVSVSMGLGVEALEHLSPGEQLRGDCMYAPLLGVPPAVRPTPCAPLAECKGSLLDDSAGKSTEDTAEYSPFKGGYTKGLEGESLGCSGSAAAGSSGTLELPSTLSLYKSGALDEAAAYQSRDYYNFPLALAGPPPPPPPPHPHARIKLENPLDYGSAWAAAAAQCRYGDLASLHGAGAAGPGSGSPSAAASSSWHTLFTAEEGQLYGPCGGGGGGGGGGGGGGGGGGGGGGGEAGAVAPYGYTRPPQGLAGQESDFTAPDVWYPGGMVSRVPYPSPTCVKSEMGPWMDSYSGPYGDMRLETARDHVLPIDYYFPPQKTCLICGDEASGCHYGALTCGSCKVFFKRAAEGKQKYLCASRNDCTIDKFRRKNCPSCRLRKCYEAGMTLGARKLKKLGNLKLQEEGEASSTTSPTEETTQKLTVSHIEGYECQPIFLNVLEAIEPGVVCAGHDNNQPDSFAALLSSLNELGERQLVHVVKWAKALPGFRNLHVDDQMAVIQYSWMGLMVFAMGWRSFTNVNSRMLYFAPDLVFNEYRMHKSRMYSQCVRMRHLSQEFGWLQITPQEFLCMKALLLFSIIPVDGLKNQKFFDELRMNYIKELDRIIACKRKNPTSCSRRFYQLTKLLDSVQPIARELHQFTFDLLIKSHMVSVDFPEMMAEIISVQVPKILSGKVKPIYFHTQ

Take `O=Cc1ccc(F)c(Br)c1`: the Potency result in [1], in [2], in assay [4], in assay [5], in assay [7] and in assay [8] was “inactive” throughout. The Potency entry in assay [9], in assay [10], in assay [11] and in assay [13] was “inactive” in each case. In addition, the outcome in assay [3], in assay [6], in assay [12] and in assay [14] was inactive.
Turning to `CCCCCCCCCC/C=C/C#N`, the Potency entry in assay [1], in [2], in [4], in [5], in assay [7] and in [8] was “inactive” in each case. Besides, the Potency result in assay [9], in assay [16], in [11] and in assay [13] was “inactive” throughout. Besides, the result in assay [3], in [6], in assay [15], in assay [12] and in assay [14] was inactive.
Consider `CC(C)C(=O)OCC(C)(C)C(O)C(C)C` (stereo unspecified), for which the Potency result in assay [1], in assay [2], in assay [4], in [5], in assay [7] and in assay [8] was “inactive” each time. Further, the Potency result in assay [9], in [10], in assay [16], in assay [11], in [17] and in [13] was “inactive” throughout. The outcome in assay [3], in assay [6], in assay [15], in assay [12] and in assay [14] was inactive.
On to `COC(=O)c1ccc2cc(C(=O)OC)ccc2c1`, for which, in [1], the cytotoxicity increase was -0.23% [at 15.8 µM]. For the same compound, the activity change, negative = cytotoxicity is -8.86% [at 19 µM] in assay [2]; -11% [at 19 µM] in assay [6]; 2.92% [at 19 µM] in [11]; 0.723% [at 19 µM] in [17]; -4.09% [at 19 µM] in assay [12]. Also, the values for the viability change, negative = cytotoxic in assay [3], in [7] and in assay [8] were 1.72% [at 19 µM], 0.624% [at 19 µM] and -4.66% [at 19 µM], respectively. Moreover, the values for the activity change, negative = inhibition in assay [4] and in assay [5] were -28.1% [at 19 µM] and -8.76% [at 19 µM], respectively. Further, the activity change in assay [9] is 6.39% [at 18.9 µM, stronger effect = higher value]. The Potency in assay [10] was 9.93 µM (active). Also, in assay [13], the activation is 0.0917% [at 19 µM]. Also, the cAMP activity change in [14] was 3.63% [at 18.9 µM].
With `O=C1CCN(c2ccccc2)N1`, the Potency entry in assay [1], in assay [2], in assay [4], in assay [5], in [7] and in assay [8] was “inactive” in each case. Moreover, the Potency entry in assay [9], in [10], in assay [11] and in assay [13] was “inactive” throughout. Moreover, the outcome in assay [3], in [6], in assay [15] and in [14] was inactive. Moreover, the Potency in assay [18] was 30.7 µM (active).
In the case of `CN(C)C(=O)NC1(c2ccccc2)CCN(CCC[C@]2(c3ccc(Cl)c(Cl)c3)CCCN(C(=O)c3ccccc3)C2)CC1`, in assay [1], the cytotoxicity increase is 9.35% [at 15.8 µM]. The activity change, negative = cytotoxicity in assay [2] is 3.34% [at 19 µM]; in assay [6], -5.58% [at 19 µM]; in assay [11], -7% [at 19 µM]; in assay [12], -18% [at 19 µM]. Besides, the viability change, negative = cytotoxic in [3] is -6.41% [at 19 µM]. The activity change, negative = inhibition in assay [4] is 3.38% [at 19 µM]; in assay [5], -4.11% [at 19 µM]; in [10] it was -22.9% [at 19 µM]. Moreover, in assay [7], the Potency is 13 µM (active). Moreover, the activity change in assay [9] is -5.82% [at 18.9 µM, stronger effect = higher value]. Further, the activation in [15] is -0.37% [at 19 µM]; in [13], -0.618% [at 19 µM]. In addition, the activity, negative = inhibition in [16] was -8.74% [at 19 µM]. Moreover, in [14], the cAMP activity change was -1.66% [at 18.9 µM].
As to `CCC/C=C/CO`, the Potency entry in assay [1], in assay [2], in assay [4], in [5], in assay [7] and in assay [9] was “inactive” throughout. Moreover, the Potency result in [10], in assay [16], in assay [11], in [17] and in assay [13] was “inactive” each time. Also, the result in assay [3], in assay [6], in [12] and in assay [14] was inactive.
With `C[C@]12CCC(=O)C=C1CC[C@@H]1[C@@H]2CC[C@@]2(C)[C@H]1CC[C@]2(O)C(=O)CO`, the Potency result in [1], in assay [2], in [4], in assay [5], in assay [7] and in [9] was “inactive” throughout. The Potency result in [10], in assay [11], in assay [17] and in assay [13] was “inactive” throughout. For the same compound, the outcome in assay [3], in assay [19], in [6], in assay [12] and in assay [14] was inactive.
